Screening results as filed in PubChem BioAssay.
Hits are enriched below; roughly 28% of the tested compounds scored in any of these assays.
CYP2C19 activ: activators of human cytochrome P450 2C19. AID 1025. recombinant CYP2C19, luciferin-H EGE luminescence; hits give high values; 0 = fully inhibited enzyme, 1 = untreated enzyme. activation factor at 5 µM. 96,000 tested, under 10 active. P33261;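 active means activation factor of at least 2 at 5 µM in the primary screen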
CYP2C9 inh: human CYP2C9 inhibition | P11712 | CYP2C9 Supersomes, luciferin-H conversion, luminescence | inhibition, % at 5 µM | 96,000 compounds, 20% hits | AID 777;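 active means blocking of liver enzyme CYP2C9 beyond about 50% at 5 µM, limit read from the data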
Target sequence (P11712 whole entry, looked up): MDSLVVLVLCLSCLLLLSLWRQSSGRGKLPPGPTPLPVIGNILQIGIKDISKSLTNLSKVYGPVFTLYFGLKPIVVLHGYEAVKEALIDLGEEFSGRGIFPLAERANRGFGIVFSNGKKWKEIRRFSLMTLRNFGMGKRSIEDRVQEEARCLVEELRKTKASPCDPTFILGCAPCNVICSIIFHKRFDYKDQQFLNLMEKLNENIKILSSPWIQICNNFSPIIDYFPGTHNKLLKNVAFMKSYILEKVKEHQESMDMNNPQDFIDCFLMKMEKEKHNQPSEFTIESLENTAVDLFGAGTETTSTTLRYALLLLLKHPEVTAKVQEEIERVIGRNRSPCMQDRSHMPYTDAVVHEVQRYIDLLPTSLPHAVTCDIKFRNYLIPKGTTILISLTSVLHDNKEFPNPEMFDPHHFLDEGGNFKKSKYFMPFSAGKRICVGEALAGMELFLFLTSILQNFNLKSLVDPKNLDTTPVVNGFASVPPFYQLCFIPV
CYP2C19 inhib: inhibitors of human CYP2C19. P33261. CYP2C19 Supersomes, luciferin-H EGE luminescence, 30 min. inhibition, % at 5 µM. 96,000 compounds, 21% hits;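 active means CYP2C19 inhibition above a set limit at 5 µM in the primary screen, cut at about 50% in these data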
CYP2C9 activ: activators of human CYP2C9. 96,000 compounds, 1.4% hits. activation factor at 5 µM. AID 1024. recombinant CYP2C9, luciferin-H conversion, luminescence; hits give high values; factor 1 = untreated enzyme, 0 = blocked;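 active means activation factor of 2 or more for CYP2C9 at a 5 µM dose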
CD11b adhes enh: enhancers of human CD11b/CD18 binding to fibrinogen; K562 CD11b/CD18 adhesion to fibrinogen, ATPlite luminescence; activation, % at 10 µM; 93,000 compounds, 0.07% hits; AID 1499; P05107+P11215;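 active means 10 µM primary screen giving 50% or more activity, confirmed by 40% or more on retest at that dose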
CD11b adhes inh: CD11b/CD18-fibrinogen binding inhibition; K562 CD11b/CD18 adhesion to fibrinogen, ATPlite luminescence; Mn2+ added to activate the integrin; inhibition, % at 10 µM; 93,000 compounds, 0.54% hits; AID 1497;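 active means primary inhibition of 50% or more at 10 µM, then 40% or more on retest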
Large screens that a line does not name were inactive.

N#Cc1c(-c2ccccc2)nc2n(-c3ccccc3)nc(C(=O)Nc3ccccc3)n2c1=O	none
Cn1c(-c2cccc(Br)c2)cnc1NCc1cccnc1	CYP2C9 inh 64, CYP2C19 inhib 77
CS(=O)(=O)N1CCN(c2ccccc2NC(=O)CSc2ccc(Cl)cc2)CC1	CYP2C9 inh 87, CYP2C19 inhib 78
C/C(=N/OC(=O)c1c(F)cccc1F)c1nccs1	none
CCOc1ccc(C2Oc3nc(SC)nnc3-c3ccccc3N2C(C)=O)cc1OC (stereo not drawn)	none
Cn1c(=O)c2c(nc(NCc3ccccc3)n2C)n(C)c1=O	none (no result: CD11b adhes enh, CD11b adhes inh)
CNC(=O)C1CC(=O)N(Cc2ccccc2)C(=Nc2ccc(OC)cc2)S1 (stereo not drawn)	none
Cc1nnc(SCC(=O)NCc2cccs2)n1-c1ccccc1	none
CCCn1c(SCC(=O)Nc2ccccc2-c2ccccc2)nnc1-c1ccoc1C	CYP2C9 inh 87, CYP2C19 inhib 82
O=C(COc1ccc(S(=O)(=O)NC2CCCC2)cc1)N1CCCCCC1	none
CCOC(=O)c1c(C)c2c(n1C)CCC/C2=N\O	CYP2C19 inhib 60
Cc1ccc(CCNC(=O)C2CCCN(S(=O)(=O)c3cccs3)C2)cc1 (stereo not drawn)	CYP2C9 inh 72
CCC1CCCCN1C(=O)CSc1nnc(-c2cccs2)o1 (stereo not drawn)	CYP2C19 inhib 98
CCC(C)(C)n1nnnc1CN1CCc2ccccc21	CYP2C19 inhib 61
c1ccn2c(SCc3ccc4c(c3)OCO4)nnc2c1	CYP2C19 inhib 65
Cc1ccc(S(=O)(=O)N(C)c2ccc(OCC(=O)NCc3ccco3)cc2)cc1	CYP2C9 inh 93
CCOC(=O)CNC(=O)c1ccccc1Br	none
Cc1ccccc1NC(=O)CSc1nnc(-c2ccoc2C)n1CCc1ccccc1	none
O=C1CC(c2cccs2)Cc2nc(NCC3CCCO3)ncc21 (stereo not drawn)	CYP2C9 inh 74, CYP2C19 inhib 85
CN1CCN(c2ccccc2NC(=O)c2ccc(-c3ccccc3)cc2)CC1	CYP2C9 inh 70.5, CYP2C19 inhib 94.5
CCn1c(-c2c[nH]c3ccccc23)n[nH]c1=S	CYP2C9 inh 54
O=C(c1ccccc1/S(=N/S(=O)(=O)c1ccccc1)N1CCOCC1)N1CCOCC1 (stereo not drawn)	none
O=C(c1ccco1)N1CCN(C(=O)C2CCCc3c2[nH]c2ccc(Cl)cc32)CC1 (stereo not drawn)	none
CC1(C)Cc2ccccc2-c2n[nH]c(=S)n21	CYP2C9 inh 53
CCc1cc(C=C(Cl)Cl)oc(=O)c1C	CYP2C19 inhib 83
N#C/C(=C\c1cn(CCOc2ccccc2)c2ccccc12)C(=O)NCC1CCCO1 (stereo not drawn)	CYP2C9 inh 92, CYP2C19 inhib 58
Cc1occc1-c1nnc(SCC(=O)NC(C)(C)C)n1C(C)c1ccccc1 (stereo not drawn)	none
O=C(CC1Nc2ccccc2NC1=O)NCc1cccnc1 (stereo not drawn)	none
Cc1ccc(CCNC(=O)C2CCN(S(=O)(=O)c3cccc4nonc34)CC2)cc1	none
CC(C)Cn1c(-c2ccccc2F)n[nH]c1=S	CYP2C19 inhib 81
COc1cc(OC)c(-c2nn3c(C4CCCCC4)nnc3s2)cc1OC	CYP2C9 inh 85, CYP2C19 inhib 84 (no result: CD11b adhes enh, CD11b adhes inh)
CS(=O)(=O)N1N=C(c2ccccc2)CC1c1cccs1 (stereo not drawn)	CYP2C19 inhib 55 (no result: CD11b adhes enh, CD11b adhes inh)
CC1(C)CC(=O)C(/C=N/n2c(C(F)(F)F)nc3ccccc3c2=O)=C(O)C1	none
Cc1cccc(OCC(=O)N2CCC(c3ccccc3)C2)c1 (stereo not drawn)	none
COc1cccc(S(=O)(=O)Nc2ccc(C(=O)NCc3ccco3)cc2)c1	CYP2C9 inh 98, CYP2C19 inhib 61
Cc1ccc(NC(=O)c2cnn(-c3ccccc3)c2NC(=O)c2ccco2)cc1	none
Cc1ccc(S(=O)(=O)n2nc(C)cc2C)cc1	none
CCCCn1nnnc1SCC(=O)Nc1cccc(C)n1	CYP2C19 inhib 65
O=C(NCC1CCCCC1)C1CCCN(C(=O)NC2CCCCC2)C1 (stereo not drawn)	none
Cc1ccccc1S(=O)(=O)Cc1ccc(C(=O)O)o1	none
Cc1occc1-c1nnc(SCC(=O)Nc2ccccc2-c2ccccc2)n1C	CYP2C9 inh 76, CYP2C19 inhib 76
Cc1ccc(S(=O)(=O)N/N=C\c2cccnc2)cc1	none (no result: CD11b adhes enh, CD11b adhes inh)
